This is a sample that favours compounds with a hit; in the whole collection about 11% have one here.
HttQ103 aggreg = reduces HttQ103-GFP aggregates in PC12 cells; PC12 HttQ103-GFP aggregates, Acumen cytometry, 40 h; Potency, µM (series often up to 46.1 µM), for inactives: at the highest dose activity change, negative = inhibition, actives largely listed as inhibitors; 220,000 tested, 1.1% active; active = well fitted curve in the direction sought with a large enough effect; inconclusive = small, poorly fitted or top-dose-only effect, or another doubt; inactive = no such curve, though single readings can be large; an effect the other way counts as inactive or inconclusive; also: potency is read from the fitted curve at half-maximal effect; % is scaled to controls: 0 for no effect and ±100 for the full control effect; nearly all actives have a fitted effect of over 60% in size
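Huntingtin Q103 exon 1–GFP aggregates in induced PC12 cells (100 nM tebufenozide) were quantified by cytometry from lysates, with compounds dosed in titration.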
HTT ATP protect = cytoprotection in Huntington HTT-Q103 PC12 cell model; PC12 HTT-Q103 induced, cytoprotection, ATP luminescence, 40 h; Potency, µM (doses to about 56.4 µM), without a hit: cytoprotection (ATP increase), usual class: activators; 230,000 tested, 0.14% active; active = well fitted curve in the direction sought with a large enough effect; inconclusive = small, poorly fitted or top-dose-only effect, or another doubt; inactive = no such curve, though single readings can be large; an effect the other way counts as inactive or inconclusive; also: potency is read from the fitted curve at half-maximal effect; % of control where 0% means no effect; nearly all actives have a fitted effect of over 45% in size
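Huntington model: PC12 line, ecdysone-inducible HTTQ103 exon1–GFP, tebufenozide 100 nM. Test articles in a dose series. Endpoint luminescence from cellular ATP.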
GoLoco inh red = inhibitors of human Gai1-RGS12 GoLoco interaction (red fluorophore). P63096. Gai1:RGS12 GoLoco peptide FP, rhodamine, 10 min. Potency, µM (series often up to 61.6 µM), for inactives: at the highest dose activity, negative = inhibition, hits mostly inhibitors. 230,000 tested, 0.44% active. AID 880; active = well fitted inhibition curve with a large enough effect, not every such curve was filed as active; inactive = no such curve, though single readings can be large or run the other way; also: potency is read from the fitted curve at half-maximal effect; % is scaled to controls: 0 for no effect and ±100 for the full control effect; nearly all actives have a fitted effect of over 30% in size
Target sequence (P63096 whole entry, looked up): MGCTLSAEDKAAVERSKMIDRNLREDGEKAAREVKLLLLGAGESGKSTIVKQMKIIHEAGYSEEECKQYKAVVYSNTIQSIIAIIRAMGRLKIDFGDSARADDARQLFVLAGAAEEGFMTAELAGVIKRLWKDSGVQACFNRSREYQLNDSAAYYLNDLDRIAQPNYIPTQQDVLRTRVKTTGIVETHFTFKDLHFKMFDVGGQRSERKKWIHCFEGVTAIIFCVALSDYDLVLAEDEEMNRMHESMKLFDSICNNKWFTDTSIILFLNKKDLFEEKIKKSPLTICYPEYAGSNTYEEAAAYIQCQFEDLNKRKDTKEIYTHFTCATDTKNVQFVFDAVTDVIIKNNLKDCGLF
PNC inhibitor = inhibitors of perinucleolar compartment assembly | PC3M PTB-GFP, PNC prevalence imaging, 16 h; stronger effect = lower value | activity change (PNC), negative = inhibition, % at 10 µM | 140,000 tested, 3.1% active | AID 2417;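 active = readout at or below -70, meaning at least 70% loss of cells showing the perinucleolar compartment, a nuclear body marking cancer cells; inconclusive = readout between -30 and a set limit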;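 also: plate controls were DMSO wells for no effect and camptothecin positive control wells for full effect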
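Read-out is percentage of cells bearing a perinucleolar compartment, from automated 20x imaging of fixed, Hoechst-stained PC3M PTB-GFP cells. Cells were seeded 4 h, then exposed 16 h to compound (23 nl of library stock) in duplicate plates.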
ALDH1A1 inh = inhibitors of human aldehyde dehydrogenase 1A1; AID 1030; Purified ALDH1A1, NADH fluorescence, propionaldehyde substrate; Potency, µM (highest dose often 75.3 µM), for the others: top-dose activity, negative = inhibition, usual class: inhibitors; P00352; 220,000 tested, 7.3% active;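 also: potency is read from the fitted curve at half-maximal effect; plate controls were no enzyme wells and a reference inhibitor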
HPGD block = blocks human HPGD enzyme activity; purified HPGD, NADH fluorescence kinetic, PGE2 substrate; P15428; Potency, µM, without a hit: top-dose activity change, negative = inhibition, actives largely listed as inhibitors; 150,000 tested, 4.3% active; also: potency is read from the fitted curve at half-maximal effect; % is scaled to controls: 0 for no effect and ±100 for the full control effect
Target sequence (P15428 whole entry, looked up): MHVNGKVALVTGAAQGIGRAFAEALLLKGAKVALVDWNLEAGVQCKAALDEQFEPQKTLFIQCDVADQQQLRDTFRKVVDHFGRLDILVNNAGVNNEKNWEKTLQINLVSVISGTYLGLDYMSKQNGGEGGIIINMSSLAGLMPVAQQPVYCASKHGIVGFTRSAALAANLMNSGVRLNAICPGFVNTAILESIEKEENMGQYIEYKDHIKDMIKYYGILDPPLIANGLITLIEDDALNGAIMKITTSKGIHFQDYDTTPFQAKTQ
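NADH formation kinetics: reaction with 30 uM PGE2 and 1 mM NAD+ (final), 20 nM enzyme, Tris-HCl pH 8 with Tween 20, after 15 min compound preincubation at room temperature. Fluorescence change, last versus first of five reads.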
* = called active by the depositor; ? = inconclusive; · = no result shown; ! = a repeat was not active; [ ] = remark or other dose. Unless noted, calls follow the shape of the dose curve; as a rule, active = well fitted inhibition curve with a large enough effect (not every such curve was filed as active); inconclusive = small, poorly fitted or top-dose-only effect, or another doubt; inactive = no such curve, though single readings can be large or run the other way.

SMILES	HttQ103 aggreg	HTT ATP protect	GoLoco inh red	PNC inhibitor	ALDH1A1 inh	HPGD block
CC(=O)Nc1cc(C(C)(C)C)c(O)c(C(C)(C)C)c1	0.9%	-9.8%	-6.0%	?	11.2µM*	-8.7%
O=C(Nc1ccc(N2CCOCC2)c(S(=O)(=O)Nc2ccc(Cl)cc2)c1)c1cnccn1	-14.8%[9.22 µM]	1.8%[10 µM]	-11.0%	·	2µM*	·
CCC(CC)C1C(C#N)=C(N)SC(N)=C1C#N	12.6%	0.1%[10 µM]	-4.0%	1.7	?	-22.0%
CCC/C=N/NC(=O)c1[nH]c2c([N+](=O)[O-])cccc2c1C	?	-37.0%[10 µM]	-2.3%	-112.6*	?	-6.4%
Cc1cc(C)c(C(=O)COC(=O)CCNS(=O)(=O)c2c(Cl)cccc2Cl)cc1C	-3.8%	7.2%[10 µM]	-4.5%	-21.6	9.3%	-4.2%
CC(C)C[C@@H](CC(=O)N[C@@H](CCC(=O)O)CC(=O)O)NC(=O)[C@@H]1CCCC[C@H]1NC(=O)C[C@H](CCCN)NC(=O)C[C@H](Cc1ccccc1)NC(=O)[C@@H]1CCCC[C@H]1N	·	-5.7%[1.9 µM]	2.5%	·	5.4%	-8.0%
Cc1onc(-c2ccccc2)c1CNC(=O)C1COc2ccccc2O1 (centres undefined)	0.6%[9.22 µM]	-9.9%[10 µM]	2.2%	·	17.8µM*	·
CC(C)Cn1c(N)c(C(=O)CCl)c(=O)n(C)c1=O	?	·	4.1%	?	8.91µM*	-2.7%
CN(C)c1cccc(C(=O)n2cc(C(=O)c3cc(F)ccc3O)cn2)c1	?	-12.3%[10 µM]	-1.4%	17.3	4.47µM*	-17.4%
C=CCc1ccccc1OCC(O)CNC (centres undefined)	9.4%	9.3%	11.1%	23.1	22.4µM*	-2.6%
CCOc1ccc(/C=C/C(O)=C2/C(=O)N(C)C3(C)CC2c2ccccc2O3)cc1OC (centres undefined)	?	-56.4%	5.5%	·	?	·
CC(=O)/C(=N/Nc1ccccc1)N1CCOCC1	?	-16.6%[10 µM]	3.8%	?	-4.4%	-20.5%
COc1ccccc1N1CCN(/N=C/c2cccc(O)c2)CC1	-3.7%[9.22 µM]	-14.7%[10 µM]	15.6%	·	?	·
CCN(CC)S(=O)(=O)c1cc(C(=O)Nc2ccncc2)ccc1Cl	-3.5%	13.0%	8.8%	-11.7	?	-11.2%
CN(C)CC(C)(C)CNC(=O)c1ccc(Cc2nc3ccccc3[nH]2)cc1	·	·	·	·	13.4%	-5.3%
Cc1ccccc1C(=O)NC(=S)NCCc1ccccc1	5.5%	1.3%[10 µM]	3.8%	-9.5	11.2µM*	-7.4%
O=S(=O)(c1ccc(F)cc1)N1CCC(N2CCN(c3ccccc3)CC2)CC1	·	3.4%	·	·	·	·
C=CCc1cc(C)ccc1OCCOCCn1ccnc1	-19.4%	14.7%[10 µM]	2.8%	29.2	25.1µM*	1.2%
O=C(Cc1ccc(Cl)cc1)c1c[nH]c(C(=O)NCc2cccnc2)c1	17.8µM*	-17.2%[10 µM]	11.6%	·	-5.7%	·
O=C(COC(=O)CCc1nc2ccccc2n1-c1ccccc1)Nc1ccc(N2CCCCC2)cc1	-1.4%	3.16µM*	·	35.7	5.7%	·
Cc1ccc(Cl)cc1NC(=S)N(Cc1cccnc1)Cc1ccccc1Cl	3.7%	-15.5%	5.9%	·	11.2µM*	·
Oc1ccc2c(c1)C1CCCC1(N1CCOCC1)O2 (centres undefined)	11.5%	0.5%[1.9 µM]	-18.4%	-5.5	17.8µM*	?
Cc1[nH]c2ccccc2c1C1(O)C(=O)N(Cc2ccc3c(c2)OCO3)c2ccccc21 (centres undefined)	?	-86.3%	-0.8%	?	0.708µM*	-18.7%
CC(C)N1C(=O)C(O)(C2COC(C)(C)CC2=O)c2ccccc21 (centres undefined)	15.7%[9.22 µM]	27.9%[10 µM]	6.8%	·	?	·
CN(CC(=O)Nc1ccc(OC(F)(F)F)cc1)C1CCCCC1	0.7%	-25.5%	-2.9%	·	-15.1%	·
SMILES	HttQ103 aggreg	HTT ATP protect	GoLoco inh red	PNC inhibitor	ALDH1A1 inh	HPGD block
COCCNCC(=O)NCC12CC3CC(CC(C3)C1)C2	-12.5%[9.22 µM]	3.4%	2.9%	-22.3	28.2µM*	-5.7%
COc1ccc(S(=O)(=O)NCCOc2ccccc2)cc1OC	2.5%	1.9%[0.074 µM]	-2.9%	-9.3	-0.3%	-8.6%
CC(=O)Nc1sc(NC(=O)c2ccc(Cl)cc2)nc1-c1cccs1	-4.4%	-21.0%	2.7%	24.2	-8.6%	-19.4%
O=C(Nc1ccc(N2CCN(C(=O)c3cccs3)CC2)c(Cl)c1)c1cccnc1	?	·	-0.7%	·	-14.2%	·
COc1ccc(Cn2nnnc2C(c2cccs2)N2CCCCCC2)cc1 (centres undefined)	?	8.4%[10 µM]	-14.5%	13.0	12.6µM*	-15.8%
O=C(c1cc(-c2ccco2)on1)N1CCCc2ccccc21	28.6%	-0.4%	16.8%	?	8.91µM*	-21.6%
COC(=O)C1=C(C)[C@H](O)[C@@H](C)[C@](C)(c2cc(OC)c(C)c(OC)c2COc2ccccc2)O1	·	?	5.5%	·	8.6%	-5.6%
O=C(CSc1ncnc2ccccc12)Nc1ccc2c(c1)OCO2	21.2%	14.1%	-5.1%	40.0	11.2µM*	-7.0%
CC(C)(C)NC(=O)c1cc(C(C)(C)C)c(O)c(C(C)(C)C)c1	-13.2%	12.2%[0.074 µM]	4.7%	44.1	9.7%	-5.9%
COc1ccc(C(=O)CCN2CCc3cc(OC)c(OC)cc3C2)cc1	?	-33.1%	4.3%	·	0.224µM*	·
CCNc1nc(NCC)nc(N(n2cnnc2)S(=O)(=O)c2ccc(C)cc2)n1	?	-2.7%[10 µM]	11.9%	133.8	?	-5.3%
O=C(O)c1cc(N=Nc2ccc([N+](=O)[O-])cc2)ccc1O	·	-24.0%[10 µM]	4.0%[14.2 µM]	·	22.4µM*!	-3.3%
Cc1ccc(N=C2NC(=O)/C(=C/c3cn(C)c4ccccc34)S2)cc1C	?	33.1%[10 µM]	142.8%	25.3	0.1%	-9.5%
O=C(COC(=O)/C=C/c1ccc(S(=O)(=O)N2CCOCC2)cc1)NC1CCCCCCC1	-2.1%	-9.9%	2.5%	·	-6.4%	·
CCN1C(=O)/C(=c2\sc3nc(=O)c(Cc4ccccc4)nn3c2=O)c2ccccc21	-11.5%[9.22 µM]	-12.4%[10 µM]	6.3%	·	·	·
Nc1nc(-c2cccs2)c(NC(=O)c2ccccc2)s1	?	2.4%[10 µM]	0.6%	-25.7	20µM*	-5.7%
O=[N+]([O-])c1ccc2nc(-c3ccccc3)[nH]c2c1	12.1%	-1.4%[10 µM]	0.6%	?	7.5%	-4.4%
CC(C)(C)c1cc(C(=O)NCc2cc(F)cc3c2OCOC3)n(Cc2ccccc2)n1	19.9%[9.22 µM]	-1.4%[10 µM]	-2.4%	·	-1.3%	·
Cc1ccc(C(=O)NCC(=O)NCC(=O)OCC(=O)c2ccc(Br)cc2)cc1	-0.1%	8.6%[0.074 µM]	-1.6%	-13.3	12.8%	-15.4%
O=C(NC(=S)NNC(=O)c1ccccc1[N+](=O)[O-])c1ccccc1	-21.6%	-7.0%[1.9 µM]	0.8%	3.4	10µM*	31.6µM*
CC1CCC(NC(=O)c2cnccn2)CC1 (centres undefined)	10.1%	-23.5%	-4.2%	-23.2	-10.0%	-5.8%

Screening results (PubChem BioAssay)
